Screening data from PubChem.
TROY NFkB inh: inhibitors of TROY-dependent NF-kB signaling. Q293 LMP1-TROYcd NF-kB luciferase reporter, 4 h. inhibition, % at 10 µM. 360,000 compounds, 0.98% hits. AID 1347056;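 active = compounds whose plate-normalised and pattern-corrected inhibition of the luciferase reporter signal at the single screening dose is 50% or more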
HIF-2a block: inhibitors of HIF-2a. 786-0 RCC cells HIF-2a reporter, luciferase luminescence, overnight. inhibition, % at 18.8 µM. 360,000 compounds, 0.72% hits. AID 624352;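 active = inhibition of the luminescence signal of 40% or more relative to plate controls, in a single-dose primary screen at 18.75 µM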
Peg3 promoter: inhibitors of Peg3 promoter. 360,000 compounds, 1.7% hits. HeLa PEG-Prom luciferase reporter, luminescence, overnight. inhibition, % at 20 µM;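 active = inhibition of at least 50% at 20 µM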
CF NFkB block: cystic fibrosis NF-kB activation inhibition | KKLEB NF-kB-GFP reporter, PAF-induced, GFP fluorescence overnight | inhibition, % at 5 µM | 360,000 compounds, 0.86% hits | AID 588850;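 active = at least 50% inhibition at 5 µM, scaled per plate between neutral and stimulator controls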;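 also: PAF is a Pseudomonas aeruginosa culture filtrate used as stimulus; plate controls were PAF-stimulated DMSO wells for no effect and unstimulated DMSO wells for full effect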
TWEAK-Fn14 inh: blocks TWEAK-Fn14 interaction in a reporter cell assay; TWEAK-stimulated Fn14 reporter cells, luciferase luminescence, 8 h; inhibition, % at 10 µM; 360,000 compounds, 2% hits; AID 1159606; in the data active = inhibition above about 50%
KKLEB cytotox: CF airway cell cytotoxicity counter-screen; KKLEB CF airway cells viability, ATPlite luminescence, overnight; hits give low values; cells stimulated with P. aeruginosa culture filtrate; activity change (cytotoxicity), % at 5 µM; 360,000 compounds, 0.36% hits;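 active = corrected activity change at or below -50% at 5 µM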
* = called active by the depositor; / = no result given. Most compounds without a hit are left out; they make up all but 4% or so of the library.

SMILES	TROY NFkB inh	HIF-2a block	Peg3 promoter	CF NFkB block	TWEAK-Fn14 inh	KKLEB cytotox
O=C1CC(C(=O)N2CCCc3ccccc32)CN1c1ccc(F)cc1 (configuration not stated)	49	-38	-16	-6	61*	16
c1ccc(-c2cc(NCCN3CCCCC3)c3ccccc3n2)cc1	-22	26	101*	-39	-47	-5
COc1ccc(NC(=O)/C(Cl)=C(/Cl)S(=O)Cc2ccc(Cl)cc2)cn1 (configuration not stated)	90*	97*	104*	87*	101*	-88*
CC(C)(C)C(=O)Oc1cccc(Nc2ncnc3ccccc23)c1	24	-5	-3	9	15	-6
O=c1/c(=C\c2cccn2-c2ccccc2)sc2nc3ccccc3n12	45	-96	-246	-11	61*	0
O=C(CSc1nnc2scc(-c3ccccc3)n12)NCc1ccc2c(c1)OCO2	14	17	11	-15	2	-16
CCC(Cc1ccccc1)NS(=O)(=O)c1ccc2c(c1)NC(=O)C(C)S2 (configuration not stated)	21	13	11	10	31	2
COCCn1c(SCC(=O)N2CCCc3ccccc32)nnc1-c1ccoc1C	0	11	12	-2	11	1
CCCCn1c(SCC(N)=O)nc2ccc(N3CCOCC3)cc2c1=O	-6	9	2	0	3	-4
CCc1ccc(S(=O)(=O)Nc2ccc(-c3ccc4nnc(C)n4n3)cc2)s1	-1	-3	5	-8	5	3
COc1ccc(N(CC(=O)NC2CCCCC2)C(=O)c2snc(C(N)=O)c2N)cc1	-12	6	-4	-11	7	5
Cc1ccc(-c2nn(-c3ccccc3)cc2CN(Cc2ccccc2)C(=O)c2ccco2)o1	13	26	65*	-2	-1	5
COCCSc1ccccc1C(=O)NCC1CCCO1 (configuration not stated)	-4	-3	4	12	-1	-7
O=C(NC(=S)/C(=C1\CCCCCN1)[N+](=O)[O-])c1ccccc1	87*	22	-15	-10	99*	-25
COc1ccc(C)cc1NC(=O)CN1C(=O)C2CC=CCC2C1=O (configuration not stated)	-7	3	8	-14	-11	3
CCN(CC)c1nc(-c2ccccc2)nc2ccccc12	-3	8	7	-4	1	-11
Cn1c(=O)c(/C=C/c2ccccc2)nc2ccccc21	-46	-160	-270	-11	-6	-2
Cc1ccnc(N2C(=O)c3cccc4c([N+](=O)[O-])ccc(c34)C2=O)c1	40	18	108*	-5	-36	-5
Cc1ccc(C(=O)Nc2ccc(-c3csc(C)n3)cc2)cc1	-24	-283	-333	-3	21	8
COc1ccc(S(=O)(=O)N2CCC(C(=O)NC3CC3)CC2)cc1	3	-1	-12	-11	-18	-5
COc1cc(/C=C(\C#N)c2nc3ccccc3[nH]2)ccc1OC(=O)c1ccco1	-52	-168	-97	-48	22	3
COc1ccc(F)cc1CN1CCN(C(=O)CCC(=O)Nc2nnc(CC(C)C)s2)CC1	1	18	8	12	13	10
CC(NC(=O)Nc1nnc(C(F)(F)F)s1)(C(F)(F)F)C(F)(F)F	55*	1	23	46	30	-1
O=C(Nc1c(F)cccc1F)c1cnc(N2CCN(c3ccccn3)CC2)c2ccccc12	36	-8	73*	-27	60*	-5
Cc1c(C)n(Cc2ccccc2)c2ncnc(Cl)c12	38	27	29	36	65*	-12
SMILES	TROY NFkB inh	HIF-2a block	Peg3 promoter	CF NFkB block	TWEAK-Fn14 inh	KKLEB cytotox
Cc1ccc(NC(=O)COC(=O)c2ccc[n+]([O-])c2)c(Br)c1	0	-3	5	12	15	-1
C=CCc1c(Cl)nc(C)nc1NCc1ccccc1	16	20	17	28	20	-13
CCc1nnc(NS(=O)(=O)c2ccc(N/C=C\C(=O)c3ccc(F)cc3)cc2)s1	73*	10	-7	-6	40	4
COc1ccc(N2CCCC2)c(NC(=O)c2ccc([N+](=O)[O-])o2)c1	4	-16	53*	-1	-10	-26
COC(=O)c1cc(S(=O)(=O)n2nc(C)c(Br)c2C)c(Cl)cc1Cl	-13	37	87*	-21	-5	-16
COc1ccc(Cc2c(C(C)(C)C)nc3cc(C)c(Br)c(C)n23)c(C)c1	-8	18	/	/	23	/
CC(C)C[C@H](NC(=O)[C@@H](Cc1ccccc1)n1c(=O)[nH]c2ccccc2c1=O)C(=O)N[C@@H](Cc1ccccc1)C(=O)O	-3	4	11	-26	-1	8
Clc1ccc(-c2nc3ccccn3c2CN2CCCCC2)cc1	55*	-3	-49	-8	83*	-6
C=CCNc1nc(NCc2cccc(OC)c2)c2sc(-c3ccccc3)cc2n1	-44	-187	-27	-2	-17	-5
O=C(CN1C(=O)NC2(CCCC2)C1=O)Nc1nc(-c2ccc(F)c(F)c2)cs1	0	-14	6	-14	-3	-12
Oc1ccc(/C=N/NC(=S)Nc2cccnc2)c(O)c1O	-17	21	12	0	50*	6
CCOC(=O)c1cnc2c(c(C)nn2-c2ccc(C)cc2)c1Cl	-37	6	101*	23	41	-3
COc1ccc(C2c3c(ncn(CCN4CCOCC4)c3=N)Oc3ccc4ccccc4c32)cc1OC (configuration not stated)	14	-16	78*	15	-59	-24
Cc1ccc(-c2cc3nc4c(c(=O)n3[nH]2)CCCC4)cc1	-10	-197	-86	-12	62*	2
O=C1c2cccc(OCC(=O)N3CCCc4ccccc43)c2CCN1Cc1ccccc1	-5	-8	17	-10	6	10
Cc1cc(C)cc(OCC(=O)OCC(=O)N2CC(=O)Nc3ccccc32)c1	16	10	6	12	-3	2
c1ccc(-c2ccccc2OCCCCN2CCCCCC2)cc1	-8	18	31	10	-21	-3
NS(=O)(=O)c1ccc(CCNCc2ccccc2OCc2ccc(Cl)cc2)cc1	-9	-2	87*	14	3	0
O=C(CSc1nc2[nH]c(=O)cc(O)c2s1)Nc1nncs1	21	2	5	4	8	-23
O=C(NC1CC1)C1=C[C@@H](c2ccc(Br)cc2)C[C@@H](OCCCCO)O1	51*	-27	-7	7	16	-2
